The results in this text go back to the supplement of paper PMC6555819.

The assay concerns VDR:RXRa (NR concentration 270 nM, RXRa partner concentration 90 nM). Description: PBM binding z-score (relative to random genomic background probes); higher = stronger binding; sequences stand for … in GC…GCGATTGACAGCGTAGAATGAAGG
Here is the method:
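Protein-binding microarray (Agilent 4x180K custom design, double-stranded 60-nt probes: 5' GC cap, 34-nt variable region, 24-nt constant primer region; full probe sequence given). Purified or IVT nuclear receptor:RXRα heterodimers (3:1 NR:RXRα, mostly 270:90 nM) or homodimers were incubated for 1 h in PBS with 2% milk and no ligand, then detected with Alexa488 antibodies. Fluorescence from o1-orientation probes (~5 replicates averaged) was converted to z-scores against 500 random hg19 background probes. Variable regions are seed direct-repeat (DR0–DR5) sites, all their single-nucleotide variants and half-site ablations.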
Sequence TTACCAAGGTGAGCCGAGGTCGTTGATCCAACTC yielded a PBM binding z-score of 4.51. On to CCTCGGAGGACTACAGGAGGTCAGAGCTGCCAGA, for which the PBM binding z-score stood at 1.26. Take TGGCCTAGGTCATTGGGCCAGTATAGTACGCATC: the PBM binding z-score was 1.87. Regarding GCTGGCAGGCCATTTGGGTCACTCAATGACGGGC, the PBM binding z-score came out at 1. Sequence TCTGCTAGGTCAACGATGGTAAGCTAATCTGCTA came in with a PBM binding z-score of 1.82.

In the case of TAGCCTAGGTCACTGGGCCAGTATAGTACGCATC, the PBM binding z-score was 1.45. The sequence TCTATTAGTTGATTAGGGCATCCGAAACAGCGGA had a PBM binding z-score of 0.719. Sequence CGAACTAGGTCATGGACAGGACAGTGAATAGTAA had a PBM binding z-score of 2.3.

TCTCGGAGTACACGAAGGTCAGAGCTTTCCAGAG came in with a PBM binding z-score of 2.27.

As for TTACCAAGGTGAAAGGTCGTCGATGCACGCCTTG, the PBM binding z-score was determined as 3.09. On to ACTAGTTGGTGAGCTGAGGTCACACACAATTCGG, for which the PBM binding z-score amounted to 3.55.

AGTACAGGGTCATCGTAGGCCAGAGTACGCACAG showed a PBM binding z-score of 5.08.

The sequence CCTACTGGGCCACGACAGGTCATTGATTCAGTGA displayed a PBM binding z-score of 1.32.

On to TTACCAAGGTGAGCAGAGGTCGTTGATCCAACTC, for which the PBM binding z-score amounted to 3.68. Turning to TCGAGTAGGCTAGGGGCATTCAGAATGGCGTCGA, the PBM binding z-score was -0.094. Take TAGCCTACGTCAGATCGGGCCAGTATACGCTATA: the PBM binding z-score is -0.713. GGAACGAGAGCATTCGAGTTGATAGCATGGCGAT: the PBM binding z-score is -0.115. For CCGACTGGGGCAGGGTTACCATAACGCACAGCCA, the PBM binding z-score is 0.216.

As for CAAACTAGGTCAAGGTCATAGTCGGTTTGTGCCA, the PBM binding z-score was 5.01.

Consider ATCGAAAGGTAGTGAGGTGAGTATACAGAAAGGC, for which the PBM binding z-score is -0.165. The sequence TCTGCTAGGTCAACGATTGTCAGCTAATCTGCTA registered a PBM binding z-score of 0.993. The sequence TCATGTAGGTAAAGGTGAAAGTCGAACGATATGA yielded a PBM binding z-score of 1.11. Consider CTCGAAGGGTCGTGCTCAGGTGAGTATACCAAAC, for which the PBM binding z-score was 1.59. Under CTCGAAAGGTCGGTTGAAGTGAGTATACGGATAA stands 1.23; under CAAACTAGGTCACCGGAAGGTCAATGTCCGCATG, 5.36; under GCAACGAGGGCAAGTTGATAGCAGAGTTTGATGG, 0.955. Under GCAGACAGGTGAAACGCAAGTAACTCAGGGTGGC stands -0.526. Under ATCTCTAGGTATCAAGTTCAGTGAAAGAGAGGAC stands 1.94; under CGAACTAGGTCTGAACAGGACAGTGAAGGATGAT, -0.557. TCTGCTAGGTCAGTTGCTCAGCTAACGAGCTGCC: the PBM binding z-score is -0.466. CGAAGGAGGGCATGAGTTGATAGCAAATGCCGAT displayed a PBM binding z-score of 0.513. In turn, CGAACGAGGGCATGAGCTGATAGCAAATGCCGAT displayed a PBM binding z-score of 0.355. Sequence TAGTCTAGGTCATGGGCCAGTATACCACGCGAAC returned a PBM binding z-score of 2.13.

Regarding ACTATTAGTTGACTTAGGACAACCGATACGACGC, the PBM binding z-score was found to be 0.499.

ATTTCTAGGTAAAGTTCAGTGAAAGATCGATAGA: the PBM binding z-score was 2.11. As for CGAACTACGTCAGAACAGGACAGTGAAGGATGAT, the PBM binding z-score is -0.451. CCTTACGGGGCAAGGTTATAGCACGGGTGGTACG came in with a PBM binding z-score of 0.0431. Under TAGCCTAGGTCATTGGGCCAGTATCGTACGCATC stands 2.37; under TCATATAGGTAAATGCTAGGTGAAAGTGCGATCT, 0.984. In the case of TCATATAGGCAAACAGGTGAAAGTCCGTAAGTTA, the PBM binding z-score came out at 0.719.
